{"source": "PubChem BioAssay AID485364", "about": "(National Center for Advancing Translational Sciences (NCATS), 2010)", "note": "About 11,000 (3.1%) of roughly 360,000 compounds were called active. Another 4% or so got no clear call; they are omitted. The call rests on the fitted dose curve; in most records, active means well fitted inhibition curve with a large enough effect; inconclusive means small, poorly fitted or top-dose-only effect; inactive means no such curve, though single readings can be large or run the other way. Many of the other results were omitted from the sample, so actives are more common in it than they were. On the % scale 0 is the no-effect control and ±100 the full control effect; potency means the concentration at half of the fitted maximal effect."}
{"target": "Schistosoma mansoni thioredoxin glutathione reductase (TGR) (UniProt Q962Y6)", "experiment": "qHTS Assay for the Inhibitors of Schistosoma Mansoni Peroxiredoxins; further: nearly all actives have a fitted effect of over 60% in size", "details": "purified TGR, DTNB reduction, TNB absorbance 405 nm; series mostly up to 114 µM; activity change, negative = inhibition: at the top concentration", "outline": "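TGR 20 nM + NADPH 100 uM (dispensed conc.), cpd preinc 15 min RT; start with NADPH (500 uM addition) then DTNB (15 mM addition). Kinetic TNB absorbance, 405 nm filter. Four-parameter Hill fit across titration.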"}
{"molecule": "CCOc1ccc(CNC(=O)c2cc(=O)[nH]c3ccc(S(=O)(=O)N4CCCCC4)cc23)cc1", "activity change, negative = inhibition": "8.92% (inactive)"}
{"molecule": "COc1ccc(-c2cc(C(F)(F)F)n3nc(-c4ccccc4)cc3n2)cc1OC", "activity change, negative = inhibition": "1.04% (inactive)"}
{"molecule": "Cc1ccc(N2CC(NC(=O)Cc3cccs3)CC2=O)cc1", "note": "(configuration not stated)", "activity change, negative = inhibition": "-1.46% (inactive)"}
{"molecule": "COc1ccc(CCNC(=O)C(=O)NCC(c2ccco2)S(=O)(=O)c2cccs2)cc1OC", "note": "(configuration not stated)", "Potency": "3.55 µM (active)"}
{"molecule": "Oc1ccc2ccccc2c1C=Nc1ccccc1", "Potency": "12.6 µM (active)"}
{"molecule": "COc1cccc(CNC(=O)Cn2ncn3c(cc4ccccc43)c2=O)c1", "activity change, negative = inhibition": "1.74% (inactive)"}
{"molecule": "Cc1ccc(C2=C/C(=C\\c3cccnc3)C(=O)O2)cc1", "activity change, negative = inhibition": "-8.03% (inactive)"}
{"molecule": "COc1ccccc1OCC(=O)Nc1nnc2n1CCS2", "activity change, negative = inhibition": "5.09% (inactive)"}
{"molecule": "COc1cc(C)ccc1OCCSc1nc2ccc(NC(=O)c3ccc(C)cc3)cc2s1", "activity change, negative = inhibition": "-0.0299% (inactive)"}
{"molecule": "CCOC(=O)c1ccc(CSc2nnc3cc(C)c4ccccc4n23)cc1", "activity change, negative = inhibition": "2.03% (inactive)"}
{"molecule": "O=C(O)CN1c2cccc3cccc(c23)S1(=O)=O", "Potency": "35.5 µM (active)"}
{"molecule": "CC(C)c1ccc(O)c(CN2CCN(c3ccccc3)CC2)c1", "activity change, negative = inhibition": "4.78% (inactive)"}
{"molecule": "Cn1c(C(=O)Nc2cccc(C(F)(F)F)c2)cc2c(=O)n3ccccc3nc21", "activity change, negative = inhibition": "-5.71% (inactive)"}
{"molecule": "Cc1c(-c2nsc(NC(=O)c3cccc(Cl)c3)n2)nnn1-c1ccccc1C(F)(F)F", "activity change, negative = inhibition": "9.29% (inactive)"}
{"molecule": "CCOc1ccc(-n2c(C)nc3c(cnn3-c3ccc(C)cc3)c2=O)cc1", "activity change, negative = inhibition": "1.06% (inactive)"}
{"molecule": "O=C(C1CCC(Cn2c(=O)c3sccc3n(Cc3ccccc3F)c2=O)CC1)N1CCCCC1", "note": "(configuration not stated)", "activity change, negative = inhibition": "19% (inactive)"}
{"molecule": "CCOc1ccccc1-n1c(SCC(=O)NCc2ccco2)nnc1-c1ccncc1", "Potency": "44.7 µM (active)"}
{"molecule": "CCN1C(=O)[C@H]2[C@@H](c3ccc(-c4ccc(F)cc4)cc3)N[C@@](Cc3ccccc3)(C(=O)OC)[C@H]2C1=O", "activity change, negative = inhibition": "-34.4% (inactive)"}
{"molecule": "O=C(NCCCN1CCOCC1)c1ccc2c(c1)N(Cc1cccc(F)c1)C(=O)c1ccccc1S2", "Potency": "22.4 µM (active)"}
{"molecule": "CCc1cc(C(N)=O)c(NC(=O)c2ccc(OC)cc2)s1", "activity change, negative = inhibition": "3.99% (inactive)"}
{"molecule": "NS(=O)(=O)c1ccc(-c2ccc(/C=C3\\SC(=O)NC3=O)o2)cc1", "activity change, negative = inhibition": "-18.6% (inactive)"}
{"molecule": "CCN(CCCNC(=O)c1ccc(Sc2ccc(C)cc2)c(NC(C)=O)c1)c1cccc(C)c1", "activity change, negative = inhibition": "1.43% (inactive)"}
{"molecule": "O=C(Nc1ccccc1Cl)N1CCC(CN2CCCCC2)CC1", "activity change, negative = inhibition": "2.55% (inactive)"}
{"molecule": "Cc1ccc2oc(=O)c3cnn(CC(=O)N4CCN(c5cccc(Cl)c5)CC4)c3c2c1", "activity change, negative = inhibition": "2.82% (inactive)"}
{"molecule": "COc1ccccc1NC(=O)CN1C(=O)c2ccccc2Sc2ccc(C(=O)N3CCCC3)cc21", "activity change, negative = inhibition": "3.29% (inactive)"}
{"molecule": "COc1cccc(CNC(=O)c2ccc3c(c2)sc2nc(-c4cccc(OC)c4)cn23)c1", "activity change, negative = inhibition": "-0.0879% (inactive)"}
{"molecule": "COc1cc(OC)cc(-c2nc3nc(C)c(CCC(=O)Nc4ccccc4)c(C)n3n2)c1", "activity change, negative = inhibition": "-3.65% (inactive)"}
